VACV Venus inh = inhibitors of vaccinia virus (Venus reporter) | Vaccinia virus Venus reporter expression, fluorescence | Potency, µM (series often up to 36.5 µM), for the others: at the highest dose activity change, negative = inhibition, most hits filed as inhibitors | 330,000 tested, 0.46% active | AID 720580; calls by dose curve; tested in A549 cells; further: nearly all actives have a fitted effect of over 30% in size
MARV entry inh = blocks Marburg virus binding to or entry into cells; Marburg virus pseudotyped entry inhibition, cell reporter; Potency, µM (doses to about 37.8 µM), without a hit: top-dose activity change, negative = inhibition, hits mostly inhibitors; 300,000 tested, 1.8% active; AID 540276; calls by dose curve; tested in HEK293 cells
Sm TGR inh = inhibitors of Schistosoma mansoni thioredoxin glutathione reductase; Potency, µM (doses to about 114 µM), inactives show top-dose activity change, negative = inhibition, actives largely listed as inhibitors; 360,000 tested, 3% active; Q962Y6; AID 485364; purified TGR, DTNB reduction, TNB absorbance 405 nm; active means well fitted inhibition curve with a large enough effect; inconclusive means small, poorly fitted or top-dose-only effect; inactive means no such curve, though single readings can be large or run the other way; further: nearly all actives have a fitted effect of over 60% in size
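First, TGR (20 nM dispensed) and NADPH were mixed with compound. Second, a 15 min room-temperature incubation followed. Third, further NADPH and then DTNB were added to start the reaction. Finally, TNB absorbance was monitored kinetically.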
FMDV inh = blocks foot and mouth disease virus | FMDV antiviral cell-based qHTS | AID 1159524 | 410,000 tested, 1.2% active | Potency, µM (series often up to 57.9 µM), for inactives: at the top dose activity change, negative = inhibition, usual class: inhibitors; calls by dose curve; tested in HEK293T cells; further: read-out not given here; nearly all actives have a fitted effect of over 45% in size
VACV mCherry inh = inhibitors of vaccinia virus infection (mCherry reporter signal); Vaccinia virus mCherry reporter infection, fluorescence; Potency, µM (top dose mostly 36.5 µM), for the others: top-dose activity change, negative = inhibition, hits mostly inhibitors; 310,000 tested, 0.63% active; calls by dose curve; tested in A549 cells; further: nearly all actives have a fitted effect of over 35% in size
Lassa entry inh = blocks Lassa virus binding to or entry into cells | Lassa virus pseudotype entry inhibition, cell reporter | Potency, µM (top dose mostly 37.9 µM), without a hit: at the top dose activity change, negative = inhibition, hits mostly inhibitors | 300,000 tested, 1.2% active; calls by dose curve; tested in HEK293 cells; further: nearly all actives have a fitted effect of over 50% in size
* = called active by the depositor; i = inactive; u = inconclusive; x = no result given; [ ] = remark or other dose. An excerpt weighted towards active compounds, which were near 5.4% of everything screened. On the % scale 0 is the no-effect control and ±100 the full control effect; potency means the concentration at half of the fitted maximal effect.

SMILES | VACV Venus inh | MARV entry inh | Sm TGR inh | FMDV inh | VACV mCherry inh | Lassa entry inh
O=C(C1=C[C@@H](c2ccc(C(F)(F)F)cc2)C[C@@H](OCCCCO)O1)N1CCN(Cc2ccccc2)CC1 | u | x | u | u | i | x
COc1cc(-c2nc(C)cnc2C)cc2c1OCCN(C(=O)Cc1cc(OC)c(OC)c(OC)c1)C2 | 10% | x | x | -5% | -9% | x
CCOC(=O)c1cnc(SC2CC(=O)N(c3ccccc3)C2=O)nc1N (centres undefined) | u | 13%[46.1 µM] | -69% | 3% | -18% | -1%
COc1cc2c(cc1NC(=O)C(Cl)Cl)-c1ccc(NC(=O)C(Cl)Cl)cc1C2 | 10µM* | u | x | 2% | 13µM* | u
CCCSc1nc(O)c(C(c2ccc(OC)c(O)c2)c2c(O)nc(SCCC)n(C)c2=O)c(=O)n1C | -17% | -6% | 13µM* | -9% | -16% | u
Cc1ccc(NC(=O)C(=O)NCCc2csc3nc(-c4ccccc4C)nn23)cc1Cl | 13% | x | -1% | -6% | -1% | 18%[46.1 µM]
N#CC(c1cccc(Cl)c1)c1ccc2c(C(F)(F)F)cc(C(F)(F)F)nc2n1 (centres undefined) | 2.2µM* | u | 15% | 5µM* | x | 2.2µM*
O=C(NCC(c1cccs1)S(=O)(=O)c1cccs1)c1ccccc1 (centres undefined) | -4%[7.34 µM] | x | u | -4% | -8%[7.34 µM] | -7%[46.1 µM]
CC(=O)C(=Cc1cccc(C#N)c1)C(=O)c1ccccc1 | -11% | x | x | 13µM* | 10% | x
O=C(COC(=O)c1cnccn1)c1ccc(Cl)c([N+](=O)[O-])c1 | -7% | -22% | 40µM* | -22% | -9% | 7%
O=C(N/N=C/c1ccc([N+](=O)[O-])o1)c1ccncc1 | 4%[7.34 µM] | -23%[46.1 µM] | u | -5% | i[7.34 µM] | u
COc1ccc2nc(C)cc(Nc3ccc(N4CCN(C)CC4)cc3)c2c1 | 10µM* | x | 9% | -10% | u | x
CC(C)NC(=O)Cn1ccc2cc(S(=O)(=O)N3CCCCCC3)ccc21 | 1% | x | 4% | -15% | -5% | 12%[46.1 µM]
O=C(Nc1nnc(-c2ccco2)o1)c1ccc([N+](=O)[O-])s1 | u | u | 28µM* | 21% | u | u
CCN(CC)c1ccc(/C=N/NC(=O)Cc2cccs2)c(O)c1 | u | 16µM* | 0% | 22% | 6.3µM* | 3.2µM*
COc1ccc(/C=C2\COc3ccccc3C2=O)cc1OC | -2% | u | u | -23% | i | u
COc1cc(C2C(C#N)=C(N)N(Nc3ccccc3)C3=C2C(=O)CC(C)(C)C3)ccc1OCc1ccccc1 (centres undefined) | u | u | 4% | -28% | u | u
Oc1ccc(NC(=S)N=Nc2c(O)[nH]c3ccc(Br)cc23)cc1 | -16% | u | -9% | -19% | u | 11µM*
Oc1ccc(N=Cc2cc(Br)c(N3CCOCC3)o2)cc1 | -3% | 2% | 18µM* | -6% | -3% | 1%
CCOC(=O)C1(Cc2cccc(F)c2)CCN(Cc2cn(CC)nc2C)CC1 | -8% | u | 0% | -25% | -2% | 2%
COC(=O)C1=C(C)N(Cc2ccccc2)C(=S)NC1CCc1ccccc1 (centres undefined) | x | 38%[14.2 µM] | x | x | x | x
c1ccc(-c2ccccc2OCCCN2CCCC2)cc1 | -15% | 5.6µM* | 0% | -20% | i | u
O=C(/C=C/c1ccccc1)N1CCN(C(=O)c2ccco2)CC1 | x | 19% | 10% | 0% | x | 14%
Cc1ccc(OCC(=O)N2CCN(c3nnc(-c4ccc(C)cc4)c4ccccc34)CC2)cc1 | x | 4.1µM* | -22% | u | x | u
COc1ccc(Cn2c(=O)[nH]c3cc(C(=O)N4CCN(Cc5ccccc5)CC4)ccc3c2=O)cc1 | x | u | -48% | 14µM* | x | -14%
SMILES | VACV Venus inh | MARV entry inh | Sm TGR inh | FMDV inh | VACV mCherry inh | Lassa entry inh
COCCn1c(SCC(=O)c2ccc(Cl)cc2)nnc1C(C)C | -2% | -26%[46.1 µM] | 40µM* | -9% | -11% | -1%
CN(C)S(=O)(=O)c1cccc(NC(=S)Nc2cccc3cnccc23)c1 | -16% | u | 10µM* | u | u | u
O=C(NC(N1CCOCC1)C(Cl)(Cl)Cl)c1ccc(F)cc1 (centres undefined) | -7% | 3%[46.1 µM] | x | -10% | -12% | x
O=C1CCSC2(C(=O)N(Cc3ccc(F)cc3)c3ccccc32)N1c1ccc(Cl)cc1 (centres undefined) | -27% | x | 4% | 0% | u | 4%[46.1 µM]
Cc1ccc(NC(=O)c2c(C)nc3sc(C(=O)Nc4ccc(F)cc4)c(N)c3c2-c2ccc(Cl)cc2)c(C)c1 | 1% | 0%[46.1 µM] | -3% | -5% | 12% | u
C=CCN1C(=O)c2ccc(C(=O)N(C)Cc3ccc(C)o3)cc2C1=O | -8% | u | 50µM* | 12% | -16% | 30%
Cc1ccc(-c2nc3n(n2)Cc2ccccc2-3)cc1 | -19% | u | -4% | -84% | -3% | u
CN(Cc1ccc(Cl)c(Cl)c1)C(c1cc2ccccc2o1)c1nnnn1C(C)(C)C (centres undefined) | -1% | x | x | 22µM* | -2% | x
Cn1cc(CN2CCN(c3ccccc3)CC2)c2ccccc21 | x | 15µM* | 3% | -11% | x | -18%
O=C(N/N=C\c1c(O)ccc2ccccc12)c1ccc(O)cc1 | x | x | -9% | 26% | x | x
COc1ccc2c(Sc3ccc(C)cc3)c(C(=O)NCc3ccc(F)cc3)[nH]c2c1 | -6% | u | 45µM* | 0% | -10% | -12%[46.1 µM]
COc1cc(/C=N/Nc2snc(SC)c2C#N)cc(OC)c1OC | u | 1.6µM* | 8% | u | x | 1.3µM*
O=C(OCc1ccccc1F)c1ccc2c(c1)-c1ccccc1C2=O | x | 14% | 13% | 64% | x | 2.1µM*
COCCn1c(CCC(=O)Nc2ccc(C)c(Cl)c2)nc2cccnc21 | -7% | 3%[46.1 µM] | 4% | -24% | -19% | 9%[46.1 µM]
CCN1CCN(C(=O)c2cnn(-c3cccc(Cl)c3)c2C2CCN(C(=O)OC(C)(C)C)CC2)CC1 | -5% | x | 1% | -13% | -18% | 7.1µM*
COC(=O)C1=C(C)OC(N)=C(C#N)C1c1ccccc1F (centres undefined) | x | u | 2% | -5% | x | -3%
O=C(N/N=C/c1c(O)n(Cc2ccc(F)cc2)c(=O)[nH]c1=O)c1ccccc1O | -2% | -24% | 35µM* | 17% | -8% | -2%
CCOc1ccc(/C=C/C(O)=C2/C(=O)NC3(C)CC2c2ccccc2O3)cc1OC (centres undefined) | u | u | -10% | u | u | u
Cc1ccc(-n2nc3cc(C)c(N)cc3n2)cc1 | -21% | u | -15% | -60% | x | 13µM*
CN1C/C(=C/c2ccccc2[N+](=O)[O-])C(=O)/C(=C\c2ccccc2[N+](=O)[O-])C1 | -9% | 3.2µM* | x | 18µM* | u | 8.9µM*
CC(C)(C)NCC(O)COc1ccccc1C(C)(C)C (centres undefined) | -15% | u | 9% | x | -1% | u
Cc1ccc(/C=C/C(=O)OCC(=O)NCCN2C(=O)CSC2=O)o1 | -4% | 17%[46.1 µM] | 25µM* | -13% | -4% | 13%
CCN(CC)S(=O)(=O)c1ccc2c(c1)c(=O)c(C(=O)NCc1ccccc1Cl)cn2C | -15% | u | -3% | -12% | -15% | -25%[46.1 µM]
COc1ccc2c(c1)-c1nc(-n3ncc(C(=O)NCc4cccc(C)n4)c3C3CC3)ncc1CC2 | -3% | x | x | -17% | -3% | x
Cc1ccccc1C1(CC(=O)N2CCCC2c2nccs2)CC(=O)N(C2CCCC2)C1=O (centres undefined) | -22% | x | x | 49% | i | x
